Data: PubChem BioAssay AID1345085 (National Center for Advancing Translational Sciences (NCATS), 2018)
Results filed as inconclusive are left out. Calls of active or inactive are those of the source. Calls follow the shape of the dose curve; as a rule, active = well fitted cell-killing curve with a large enough effect; inconclusive = small, poorly fitted or top-dose-only effect, or effect the other way; inactive = no such curve, though single readings can be large or run the other way.

tested on: HeLa; assay: Confirmatory qHTS for gynecologic anti-cancer compounds from libraries of approved drugs and bioactive compounds; conditions: gynecologic cancer cell panel viability, ATPlite luminescence, 48 h; series mostly up to 57.6 µM; also: nearly all actives have a fitted effect of over 55% in size
How it was run: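 IC50 values derive from an ATPlite ATP-content luminescence assay following 48 h treatment at 37 C. Each compound ran as an 11-concentration, threefold series (57.5 uM to 0.977 nM); HEK 293T served as control line for selectivity index.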
% is scaled to controls: 0 for no effect and ±100 for the full control effect; potency is read from the fitted curve at half-maximal effect.

SMILES	Potency	activity change, negative = viability loss
CC(C)n1nc(-c2cc3cc(O)ccc3[nH]2)c2c(N)ncnc21	5.44 µM (active)	
COc1cc(N2CCC(N3CCN(C)CC3)CC2)ccc1Nc1ncc(Cl)c(Nc2ccccc2S(=O)(=O)C(C)C)n1	0.769 µM (active)	
CCn1c(-c2nonc2N)nc2c(C#CC(C)(C)O)ncc(OCC3CCCNC3)c21 (stereo unspecified)	21.7 µM (active)	
CC(C)Nc1cc(-c2c[nH]c(C(=O)N[C@H](CO)c3cccc(Cl)c3)c2)c(Cl)cn1	21.7 µM (active)	
CC[C@@]1(O)C(=O)OCc2c1cc1n(c2=O)Cc2cc3c(CN(C)C)c(O)ccc3nc2-1	8.63 µM (active)	
CCS(=O)(=O)c1cccc(-c2cc(C(=O)NC3CCN(C)CC3)c(C)c3[nH]c4ncc(C)cc4c23)c1	0.476 µM (active)	
COC(=O)c1ccc2c(C(=Nc3ccc(N(C)C(=O)CN4CCN(C)CC4)cc3)c3ccccc3)c(O)[nH]c2c1	24.3 µM (active)	
CCN(CC)CCNC(=O)c1c(C)[nH]c(/C=C2\C(=O)Nc3ccc(F)cc32)c1C	12.6 µM (active)	
CC(C)C[C@H](NC(=O)[C@H](CCc1ccccc1)NC(=O)CN1CCOCC1)C(=O)N[C@@H](Cc1ccccc1)C(=O)N[C@@H](CC(C)C)C(=O)[C@@]1(C)CO1	10.9 µM (active)	
Cc1cnc(Nc2cccc(CN3CCOCC3)c2)nc1Nc1cccc(S(=O)(=O)NC(C)(C)C)c1	1.72 µM (active)	
Cc1nc(Nc2n[nH]c3c2CN(C(=O)NC(CN(C)C)c2ccccc2)C3(C)C)c2sccc2n1 (stereo unspecified)	3.06 µM (active)	
CN(C)C/C=C/C(=O)Nc1cc2c(Nc3ccc(F)c(Cl)c3)ncnc2cc1OC1CCOC1 (stereo unspecified)	24.3 µM (active)	
CCOc1cc2ncc(C#N)c(Nc3ccc(F)c(Cl)c3)c2cc1NC(=O)/C=C/CN(C)C	24.3 µM (active)	
CCC1C(=O)N(C)c2cnc(Nc3ccc(C(=O)NC4CCC(N5CCN(CC6CC6)CC5)CC4)cc3OC)nc2N1C(C)C (stereo unspecified)	0.0385 µM (active)	
CN1CCCC(n2nc(Cc3ccc(Cl)cc3)c3ccccc3c2=O)CC1 (stereo unspecified)	inactive	
CC[C@@]1(O)C(=O)OCc2c1cc1n(c2=O)Cc2c-1nc1ccccc1c2/C=N/OC(C)(C)C	7.69 µM (active)	
CC1(C)[C@@H](O)CC[C@]2(C)[C@H]3C(=O)C=C4[C@@H]5C[C@@](C)(C(=O)O)CC[C@]5(C)CC[C@@]4(C)[C@]3(C)CC[C@@H]12	inactive	
Nc1cccc(-c2cc3c(Oc4cccc(O)c4)ncnc3[nH]2)c1	9.68 µM (active)	

SMILES	Potency	activity change, negative = viability loss
Cc1cnc(CNC(=O)c2c(=O)c3ccc(N4CCCN(C)CC4)nc3n3c2sc2ccccc23)cn1		-3.33% [at 10.7 µM] (inactive)
COc1c(C)c2c(c(O)c1C/C=C(\C)CCC(=O)OCCN1CCOCC1)C(=O)OC2	2.43 µM (active)	
Cc1nc(N)sc1-c1ccnc(Nc2ccc(N3CCOCC3)cc2)n1	2.17 µM (active)	
C[C@@]1(C(=O)Nc2ccc(F)nc2)CCCN1c1nc(Nc2cc(C3CC3)[nH]n2)c2cccn2n1	0.968 µM (active)	
CC(C)(C(=O)NCC(F)(F)C(F)(F)F)C(=O)NC1C(=O)Nc2ccccc2-c2ccccc21 (stereo unspecified)	6.11 µM (active)	
Nc1nc(=S)c2[nH]cnc2[nH]1	2.43 µM (active)	
Cc1ccc(C(=O)Nc2cccc(C(F)(F)F)c2)cc1-c1ccc2nc(NCCN3CCOCC3)ncc2c1	7.69 µM (active)	
Cc1ccc(C(=O)N(CCCN)C(c2oc3cc(Cl)ccc3c(=O)c2Cc2ccccc2)C(C)C)cc1 (stereo unspecified)	0.0137 µM (active)	
CC(Oc1cc(-n2cnc3ccc(CN4CCN(C)CC4)cc32)sc1C(N)=O)c1ccccc1C(F)(F)F (stereo unspecified)	2.43 µM (active)	
CN(C)c1ccc(-c2nc3ncc(Cl)c(N4CCN(CC(=O)Nc5nccs5)CC4)c3[nH]2)cc1	2.37 µM (active)	
CC(C)C[C@H](NC(=O)[C@H](Cc1ccccc1)NC(=O)c1cnccn1)B(O)O	6.11 µM (active)	
CN(NC(=O)CC(=O)NN(C)C(=S)c1ccccc1)C(=S)c1ccccc1	0.122 µM (active)	
CCCS(=O)c1ccc2nc(NC(=O)OC)[nH]c2c1 (stereo unspecified)	24.3 µM (active)	
CN1C2CCC1CC(OC(=O)[C@H](CO)c1ccccc1)C2 (stereo partly specified)	inactive	
CN(C[C@@H]1COCCO1)S(=O)(=O)Nc1ccc2ccc3ncc(-c4cnn(C)c4)cc3c(=O)c2c1	5.44 µM (active)	
Nc1ncnc2c1ncn2[C@@H]1O[C@H](CO)C[C@H]1O	inactive	
Nc1ccccc1NC(=O)c1ccc(CNc2nccc(-c3cccnc3)n2)cc1	1.53 µM (active)	
COc1ccc(CCC(=O)c2c(O)cc(O[C@@H]3O[C@H](CO)[C@@H](O)[C@H](O)[C@H]3O[C@@H]3O[C@@H](C)[C@H](O)[C@@H](O)[C@H]3O)cc2O)cc1O	inactive	
